# Shown are actives, neighbours in structure and some others; about 5.1% of the full set was active somewhere.
# Tau FP inhib – qHTS for Inhibitors of Tau Fibril Formation, Fluorescence Polarization; K18 P301L tau heparin fibrillization, Alexa594 FP, 6 h; Potency, µM (series often up to 57.7 µM), inactives show at the highest dose activity, negative = inhibition, most hits filed as inhibitors; hit rate 0.39% among 280,000; AID 1468, 2008; note: potency is the fitted concentration of half-maximal effect; nearly all actives have a fitted effect of over 55% in size
# Target sequence (P10636 561-689 P618L limits assumed): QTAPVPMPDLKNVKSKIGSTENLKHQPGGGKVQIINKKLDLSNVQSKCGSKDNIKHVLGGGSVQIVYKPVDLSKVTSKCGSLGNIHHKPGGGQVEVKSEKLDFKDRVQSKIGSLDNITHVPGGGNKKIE
#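 Heparin (20 uM) drove fibril formation of recombinant tau K18 P301L, 15 uM unlabeled with 0.24 uM Alexa 594 label, for 6 hr at 37 C in 100 mM sodium acetate pH 7. Fluorescence polarization (555/632 nm) read 1 hr after 30 uM ThT.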
# JMJD2E inh – qHTS Assay for Inhibitors of Human Jumonji Domain Containing 2E (JMJD2E); hit rate 1.6% among 230,000; JMJD2E catalytic domain, FDH-coupled NADH fluorescence (FDH is formaldehyde dehydrogenase); AID 2147, 2009; Potency, µM (titrated, usually from 57.1 µM), for the others: at the highest dose activity change, negative = inhibition, actives largely listed as inhibitors; active = well fitted inhibition curve with a large enough effect, not every such curve was filed as active; inconclusive = small, poorly fitted or top-dose-only effect, or another doubt; inactive = no such curve, though single readings can be large or run the other way;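 note: potency is the fitted concentration of half-maximal effect; 0% = wells with enzyme and -100% = buffer wells without enzyme; nearly all actives have a fitted effect of over 50% in size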
# Target sequence (B2RXH2 1-337 limits assumed): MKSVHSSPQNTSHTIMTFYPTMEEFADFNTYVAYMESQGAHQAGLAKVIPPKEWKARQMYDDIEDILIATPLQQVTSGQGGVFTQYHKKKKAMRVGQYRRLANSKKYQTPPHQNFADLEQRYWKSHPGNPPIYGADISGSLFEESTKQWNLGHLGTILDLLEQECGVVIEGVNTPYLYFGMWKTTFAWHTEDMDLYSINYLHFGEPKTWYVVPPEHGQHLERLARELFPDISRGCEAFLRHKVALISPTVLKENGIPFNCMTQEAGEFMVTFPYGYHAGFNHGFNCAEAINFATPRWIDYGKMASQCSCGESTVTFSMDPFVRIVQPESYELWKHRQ
# NPSR antag – qHTS Assay for Antagonists of the Neuropeptide S Receptor: cAMP Signal Transduction | Q6W5P4 | CHO-NPSR cells, cAMP TR-FRET, antagonist mode | Potency, µM (highest dose often 38.3 µM), without a hit: top-dose activity change, negative = inhibition, actives largely listed as inhibitors | hit rate 1% among 220,000; note: potency is the fitted concentration of half-maximal effect; nearly all actives have a fitted effect of over 50% in size
# Tau fluor cs – Counterscreen qHTS for Inhibitors of Tau Fibril Formation, Fluorescence Polarization; tau K18 P301L Alexa594 fluorescence, heparin fibrillization; Potency, µM (series often up to 57.7 µM), inactives show at the highest dose activity change, negative = decrease; hit rate 0.93% among 280,000; AID 1463, 2008; note: potency is the fitted concentration of half-maximal effect; nearly all actives have a fitted effect of over 55% in size
#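 Human K18 P301L tau (15 uM unlabeled plus 0.24 uM Alexa 594-labeled, final) in 100 mM sodium acetate pH 7 was mixed with compound and 20 uM heparin and incubated 6 hr at 37 C.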
# Tau ThT inhib – qHTS for Inhibitors of Tau Fibril Formation, Thioflavin T Binding; Potency, µM (top dose mostly 57.4 µM), for the others: at the highest dose activity, negative = inhibition, most hits filed as inhibitors; hit rate 2.1% among 270,000; Microtubule-associated protein tau (Homo sapiens), P10636; recombinant tau K18 P301L (four-repeat tau fragment), heparin-induced fibrillization, ThT fluorescence; note: potency is the fitted concentration of half-maximal effect; nearly all actives have a fitted effect of over 55% in size
#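 K18 P301L tau (15 uM + 0.24 uM Alexa 594-tagged), heparin 20 uM, NaOAc pH 7, 6 h 37 C; ThT 30 uM, 1 h RT, ex 450/em 510 nm.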
# PNC assembly inh – High Content Assay for Compounds that inhibit the Assembly of the Perinucleolar Compartment; PC3M PTB-GFP, PNC prevalence imaging, 16 h; hits give low values; activity change (PNC), negative = inhibition, % at 10 µM; hit rate 3.1% among 140,000;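 active = readout at or below -70, meaning at least 70% loss of cells showing the perinucleolar compartment, a nuclear body marking cancer cells; inconclusive = readout between -30 and a set limit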;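 note: plate controls were DMSO wells for no effect and camptothecin positive control wells for full effect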
#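 Compounds are pinned in duplicate onto adhered PC3M cells stably expressing GFP-tagged PTB and incubated 16 h at 37 C. Cells are then fixed, nuclei stained with Hoechst, and PNC-positive cells counted.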
# The depositor's hits bear a star; ? = inconclusive; nt = not tested or not shown; [ ] = remark or other dose. Unless noted, calls come from the whole dose curve; as a rule, active = well fitted curve in the direction sought with a large enough effect; inconclusive = small, poorly fitted or top-dose-only effect, or another doubt; inactive = no such curve, though single readings can be large; an effect the other way counts as inactive or inconclusive. Unless noted, % is set by controls: 0 for no effect and ±100 for the full control effect.
SMILES,Tau FP inhib,JMJD2E inh,NPSR antag,Tau fluor cs,Tau ThT inhib,PNC assembly inh
O=C(CSc1nnc(NC2CCCCC2)s1)Nc1ccc2c(c1)C(=O)c1ccccc1C2=O,?,-16%,-16%,8.9µM*[quencher],?,nt
Cc1ccccc1Nc1cccc2nonc12,-5%,9%,0%,-5%,-11%,-99*
Cc1ccc(/C=C/C(=O)O)cc1S(=O)(=O)N(CCO)CCO,-1%,9%,18%,-5%,0%,-103*
Cc1oc(C)c2c(=O)ccc3c(c12)OC(N)=C(C#N)C3c1ccccc1 (centres undefined),?,?,-23%[46.1 µM],?,25µM*,26
COc1ccc(NC(=O)c2sc3nc[nH]c(=O)c3c2C)cc1OC,-6%,nt,nt,-2%,-3%,nt
Cc1ccc2ncc(C(=O)Nc3ccc(F)cc3F)c(=O)n2c1,-6%,nt,nt,-4%,-5%,nt
NC(=O)c1ccccc1Nc1nc2nc3ccccc3c(=O)n2cc1Br,7%,?,-12%,-2%,nt,nt
O=C(Nc1ccc(Cl)c(Cl)c1)C1=Cc2ccccc2OC1,16µM*,?,-15%[46.1 µM],?,?,14
CSc1nc2sc(-c3ccccc3)cc2c(=O)n1N,2%,?,-3%[46.1 µM],7%,-1%,32
COc1ccccc1Cc1noc(COc2cccc(C)c2C)n1,2%,0%,-12%[46.1 µM],-8%,-16%,-135*
COC(=O)c1c(NC(=O)c2nn(C)cc2Cl)sc2c1CCCC2,-7%,?,8%[46.1 µM],-25%,-13%,-92*
CN(C)c1ccc(NC(=O)CN2CCC(N3CCCCC3)CC2)cc1,-3%,32µM*,-24%[46.1 µM],0%,-10%,22
CC(=O)c1ccc(NC(=O)CSc2nccn2Cc2ccco2)cc1,-2%,nt,nt,-8%,-3%,nt
COc1ccc(CCNC(=O)CN(c2ccc(C)cc2)S(=O)(=O)c2ccc(OC)cc2)cc1,3%,nt,nt,-13%,-9%,nt
O=C(c1ccccc1Cl)N1c2ncnn2C2(CCCCC2)[C@@H]2CCCC[C@@H]21,-3%,nt,nt,-4%,-4%,nt
Cc1ccc(N=C2NC(=O)/C(=C/c3cccn3C)S2)c(C)c1,10%,-18%,?,-3%,?,nt
Cc1ccc(NC(=O)CSc2nnc(C)n3c2cc2sccc23)c(C)c1,-8%,nt,nt,1%,-10%,nt
O=C(CSc1nc2c(sc3ccccc32)c(=O)n1Cc1ccccc1)NCC1CCCO1 (centres undefined),2%,6%,-12%[46.1 µM],-4%,-5%,28
Cc1ccc[n+](-c2nc([O-])sc2/C=N/Nc2ccc([N+](=O)[O-])cc2)c1,-4%,-5%,-29%,-24%,14µM*,nt
CC(=O)Nc1ccc(NC(=O)CC2Nc3cccc4cccc(c34)NC2=O)cc1 (centres undefined),11%,-10%,-19%[46.1 µM],?,?,28
CCCc1nn2c(N)c(/C=C3\C=Nc4ccccc43)c(=O)nc2s1,-10%,-2%,-10%,?,8.9µM*,0

# Screening data as filed in PubChem.
